We go through 37 molecules from PubChem BioAssay (NCI).

The nature of experiment [1]: NCI Yeast Anticancer Drug Screen. Data for the rad50 strain (AID 155).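 Note: 0% = growth of vehicle-only cultures of the same strain.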 The following applies: S. cerevisiae rad50 strain growth inhibition; at 50.0 µM; active compounds read high. The method in brief:
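Cells are treated with compound, grown, and their growth is then scored against vehicle-only cultures of the same repair-deficient yeast strain.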

Experiment [2] in a line: NCI Yeast Anticancer Drug Screen. Data for the mec2-1 strain (AID 157). The following applies: S. cerevisiae mec2-1 strain, at 50.0 µM, active compounds read high. In a few lines:
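Compounds were applied to mec2-1 yeast cells. Their growth was then compared with that of vehicle-treated cultures to give growth inhibition.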

Experiment [3] in a line: NCI Yeast Anticancer Drug Screen. Data for the sgs1 mgt1 strain (AID 161).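 Note: 0% = growth of cultures given vehicle only.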 The following applies: S. cerevisiae sgs1 mgt1 strain, at 50.0 µM, active compounds read high. The method in brief: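 Growth of a repair-deficient yeast mutant was monitored after compound treatment and expressed as inhibition relative to vehicle-treated cultures.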
Experiment [4] is described as follows: NCI Yeast Anticancer Drug Screen. Data for the cln2 rad14 strain (AID 165).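 Note: 0% = growth equal to vehicle treated cultures.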 The note with it: S. cerevisiae cln2 rad14 strain, at 50.0 µM, active compounds read high. In a few lines: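 Strain: cln2 rad14 yeast, altered in cell cycle control and DNA damage repair. Read-out: growth inhibition vs vehicle.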
The nature of experiment [5]: NCI Yeast Anticancer Drug Screen. Data for the bub3 strain (AID 167). The following applies: S. cerevisiae bub3 mutant strain, at 50.0 µM, active compounds read high. The method in brief: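 Part of a panel of yeast mutants defective in DNA damage repair or cell cycle regulation. Each strain is grown with compound, and inhibition is calculated relative to solvent-treated cultures.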

A short description of experiment [6]: NCI Yeast Anticancer Drug Screen. Data for the mlh1 rad18 strain (AID 175). The note with it: S. cerevisiae mlh1 rad18 strain growth inhibition; at 50.0 µM; active compounds read high. In a few lines:
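A repair-deficient yeast strain is exposed to test compound, and growth is scored relative to vehicle-treated controls.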

Each structure is given as a SMILES string. Compounds without any hit were thinned out: in the full panel of roughly 79,000, 15% have a hit. Values without a mark were called inactive. Activity calls are given as the source filed them. Cut-off read from the data, not from the text of the source: active = growth inhibition above about 70%; inactive = the rest.

As to `COc1ccc(C2C/C(=N/O)c3ccccc3O2)cc1` (configuration not stated), the growth inhibition in experiment [1] was 16.6%; in experiment [2], -7.85%; in experiment [3], 5.85%; in experiment [4], -93.6%; in experiment [5] it was -7.75%; in experiment [6], 10.1%.
Regarding `C=CCCCCCCCCC(=O)Nc1cc2c3c(c1)CCCN3CCC2`, the growth inhibition in experiment [1] was 6.95%; in experiment [2] it was 8.75%; in experiment [3] it was 1.1%; in experiment [4], -13.8%; in experiment [5], 10.6%; in experiment [6], 20.9%.
Consider `COc1ccccc1NC(=O)C1=C(C)NC(C)=C(C(=O)Nc2ccccc2OC)C1c1ccccc1OC`, for which the growth inhibition in experiment [1] was 15.2%; in experiment [2] it was -6.65%; in experiment [3] it was -26.8%; in experiment [4], 17.1%; in experiment [5], 0.35%; in experiment [6] it was 1.85%.
For `CCN(CCO)C(=O)C1(c2ccccc2)CCCCC1`, the growth inhibition in experiment [1] is 11.8%; in experiment [2], -9.7%; in experiment [3], 9.35%; in experiment [4] it was 28%; in experiment [5], 18.4%; in experiment [6], -1.4%.
For `N=c1ncn(C/C=C/c2ccccc2)c2nc[nH]c12`, the growth inhibition is -12.7% in experiment [1]; -28.4% in experiment [2]; -8.55% in experiment [3]; -11.4% in experiment [4]; -63.3% in experiment [5]; 5% in experiment [6].
Consider `CCOC(=O)C(c1ccccc1)N(CCCN(CC)CC)c1ccccc1` (configuration not stated), for which the growth inhibition is -10.8% in experiment [1]; -3.25% in experiment [2]; 1.6% in experiment [3]; -9.1% in experiment [4]; 5.15% in experiment [5]; 0.45% in experiment [6].
With `Cn1c[n+](C)c([S-])n1`, the growth inhibition was -13.2% in experiment [1]; 2.6% in experiment [2]; -12.1% in experiment [3]; -8.45% in experiment [4]; 3% in experiment [5]; -5.25% in experiment [6].
Take `OCC(O)C(O)C(O)c1nn(-c2ccccc2)c2nc3ccc(Cl)cc3nc12` (configuration not stated): the growth inhibition was -0.8% in experiment [1]; 9% in experiment [2]; 6.05% in experiment [3]; -3.8% in experiment [4]; 9.25% in experiment [5]; 5.3% in experiment [6].
Turning to `CC/C(=N\NS(=O)(=O)c1ccc(C)cc1)c1ccc(Br)cc1`, the growth inhibition in experiment [1] is 27.4%; in experiment [2] it was -7.2%; in experiment [3], -1.6%; in experiment [4] it was -7.3%; in experiment [5], -3.6%; in experiment [6], 3.4%.
Take `Nc1ccc(N2CCN(c3ccc(N)cc3)CC2)cc1`: the growth inhibition in experiment [1] was 12.2%; in experiment [2], -9.95%; in experiment [3], 16%; in experiment [4], 10.2%; in experiment [5] it was 12.3%; in experiment [6], 15.8%.
As to `C[Si](C)(C)O[Si](C)(C)CCl`, the growth inhibition in experiment [1] was -28.9%; in experiment [2] it was -12.4%; in experiment [3] it was -3.1%; in experiment [4], -10.2%; in experiment [5], -6.2%; in experiment [6] it was -34.2%.
Regarding `C[N+](C)(C)CC(=O)c1ccc[nH]1`, the growth inhibition is 2.1% in experiment [1]; -11.2% in experiment [2]; 14.9% in experiment [3]; -0.8% in experiment [4]; 1.4% in experiment [5]; 13.1% in experiment [6].
Regarding `COc1cccc2cc(C(C)=O)c(=O)oc12`, the growth inhibition in experiment [1] is 8.65%; in experiment [2] it was -5.35%; in experiment [3] it was 1.6%; in experiment [4], 3%; in experiment [5] it was 9.05%; in experiment [6], 2.85%.
Turning to `CC(C)(C)[Si](C)(C)OCCCC#CCO`, the growth inhibition in experiment [1] was 12.1%; in experiment [2], -5.3%; in experiment [3], -3.85%; in experiment [4], 14.4%; in experiment [5], -13.6%; in experiment [6] it was 24.3%.
Regarding `CC1OC(=O)C(O)=C1O` (configuration not stated), the growth inhibition is -5.15% in experiment [1]; -10.6% in experiment [2]; -5.75% in experiment [3]; 8.75% in experiment [4]; 8.85% in experiment [5]; -20.6% in experiment [6].
`CCOC(=O)N1CCN(C(=S)N/N=C(\C)c2cnccn2)CC1`: the growth inhibition in experiment [1] was 99.3% (active); in experiment [2], 99.5% (active); in experiment [3], 99.5% (active); in experiment [4] it was 99.5% (active); in experiment [5], 99.5% (active); in experiment [6], 99.3% (active).
`O=C(O)Cc1ccccc1[N+](=O)[O-]`: the growth inhibition in experiment [1] was 8.55%; in experiment [2] it was -12.1%; in experiment [3], -10.9%; in experiment [4], -16.9%; in experiment [5] it was -21.8%; in experiment [6], -3.95%.
With `C=CCNC(=S)N/C=C(/C#N)C(=O)OC`, the growth inhibition in experiment [1] is 1.85%; in experiment [2] it was -9.75%; in experiment [3], -16.5%; in experiment [4], 21.6%; in experiment [5], -8%; in experiment [6] it was 15.7%.
For `O=C1CC2(CCCCC2)CC(=O)N1`, the growth inhibition in experiment [1] was -6.25%; in experiment [2] it was -5.05%; in experiment [3], 8.3%; in experiment [4], -34.6%; in experiment [5], 6.9%; in experiment [6] it was -2.35%.
Turning to `O=C(CC(O)(CCc1ccccc1)c1ccccc1)N1CCC(O)(c2ccccc2)CC1` (configuration not stated), the growth inhibition is 97.2% (active) in experiment [1]; 98.5% (active) in experiment [2]; 98.2% (active) in experiment [3]; 97.6% (active) in experiment [4]; 97.8% (active) in experiment [5]; 98.2% (active) in experiment [6].
With `Cc1cc(Cc2ccc(N)c(C)c2)ccc1N`, the growth inhibition in experiment [1] was 3.4%; in experiment [2] it was 0.9%; in experiment [3], -12.8%; in experiment [4] it was -52.9%; in experiment [5] it was -19%; in experiment [6], -2.45%.
For `COc1cc(OC)c2[nH]c3c(c(=O)c2c1)C(=O)c1[nH]c2c(OC)cc(OC)cc2c(=O)c1C3=O`, the growth inhibition in experiment [1] is 26.8%; in experiment [2], 4.55%; in experiment [3] it was 12.8%; in experiment [4] it was 17.4%; in experiment [5] it was -3.55%; in experiment [6] it was 19.9%.
Turning to `C1CC[N+]2(CC1)CCCCC2`, the growth inhibition in experiment [1] is 0.1%; in experiment [2], 9.4%; in experiment [3] it was -0.55%; in experiment [4] it was 14.2%; in experiment [5], 23.1%; in experiment [6], -0.45%.
As for `c1ccc(N=C2SC(c3ccccc3)CN2C23CC4CC(CC(C4)C2)C3)cc1` (configuration not stated), the growth inhibition in experiment [1] was -18.4%; in experiment [2], -6.5%; in experiment [3] it was -38%; in experiment [4], -64.5%; in experiment [5], -1.2%; in experiment [6], -9.8%.
As for `c1ccc2c(SCN3CCOCC3)cccc2c1` (tested in a mixture with another compound), the growth inhibition in experiment [1] is 35%; in experiment [2] it was 21.6%; in experiment [3], 39%; in experiment [4] it was 40.9%; in experiment [5], 21.8%; in experiment [6], 29.8%.
Consider `NC(=O)c1ccccc1NC(=O)C(=O)C(C(=O)c1ccc2ccccc2c1)C1OC(=O)c2ccccc21` (configuration not stated), for which the growth inhibition was 0.7% in experiment [1]; -2.15% in experiment [2]; 10.6% in experiment [3]; -44.6% in experiment [4]; 15.4% in experiment [5]; 9.15% in experiment [6].
On to `COC(=O)C(C)(C#N)/C(C)=C/C(C)C` (configuration not stated), for which the growth inhibition in experiment [1] was -12.7%; in experiment [2] it was -20.9%; in experiment [3] it was -12.8%; in experiment [4] it was -3.9%; in experiment [5] it was -24.8%; in experiment [6], -33%.
`CCCOC(=O)c1ccccc1C=O`: the growth inhibition in experiment [1] was -12.1%; in experiment [2], -3.5%; in experiment [3] it was -18.6%; in experiment [4], -49.9%; in experiment [5], -10.3%; in experiment [6] it was 23.4%.
As to `O=C(Cc1ccccc1)NCO`, the growth inhibition is 2.95% in experiment [1]; 6.35% in experiment [2]; -9.6% in experiment [3]; -52.4% in experiment [4]; -3.5% in experiment [5]; 4.6% in experiment [6].
For the molecule `Cc1cc(C)nc(N)n1`, the growth inhibition is 0.25% in experiment [1]; 0.35% in experiment [2]; -1.85% in experiment [3]; -42.9% in experiment [4]; -1.9% in experiment [5]; 10.1% in experiment [6].
For `CC(C)(C)C(=O)/C=C(\OB(F)F)C(C)(C)C`, the growth inhibition was 2.25% in experiment [1]; -5.2% in experiment [2]; -9.15% in experiment [3]; 26.9% in experiment [4]; -15.8% in experiment [5]; 5.25% in experiment [6].
Turning to `Cc1ccccc1N=C(N)Nc1ccccc1C`, the growth inhibition is -25.5% in experiment [1]; -29.9% in experiment [2]; -44.3% in experiment [3]; 5.7% in experiment [4]; -38.7% in experiment [5]; -52.4% in experiment [6].
In the case of `O=C(OCc1ccccc1CN1CCCC1)c1ccc([N+](=O)[O-])cc1Cl`, the growth inhibition in experiment [1] was -13%; in experiment [2] it was -15.8%; in experiment [3], -13.7%; in experiment [4] it was -52.7%; in experiment [5], -0.9%; in experiment [6] it was -54.8%.
As for `O=S1(=O)C(c2cccc(C(F)(F)F)c2)=C(O)c2cc3ccccc3nc21`, the growth inhibition was 47.9% in experiment [1]; 21% in experiment [2]; 49.2% in experiment [3]; 33.2% in experiment [4]; -4.6% in experiment [5]; 18.6% in experiment [6].
As for `Nc1ccc(C(=O)Oc2ccc(OC(=O)c3ccccc3)cc2)cc1`, the growth inhibition was 9.7% in experiment [1]; 20.1% in experiment [2]; 18.9% in experiment [3]; -6.8% in experiment [4]; 0.4% in experiment [5]; 13.9% in experiment [6].
For the molecule `CC(=O)Nc1ccc(C(=O)NN2C(=O)C(Cl)C2c2ccccc2O)cc1` (configuration not stated), the growth inhibition in experiment [1] was -24.8%; in experiment [2], -16.3%; in experiment [3] it was -45.9%; in experiment [4] it was 0.15%; in experiment [5] it was -38.1%; in experiment [6], -32.9%.
For the molecule `OCC1OC(O)C(CO)OC1O` (configuration not stated), the growth inhibition in experiment [1] is 16.1%; in experiment [2], -5.2%; in experiment [3], 3.7%; in experiment [4], 40.2%; in experiment [5], 22.2%; in experiment [6], -5.2%.
